Source: PubChem BioAssay (NCI)
The panel holds about 83,000 compounds, 20% with a hit somewhere; the sample as a whole holds those more often.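 Results are percent growth after 48 hours of single-concentration exposure. 100 means growth as in untreated cells, lower positive values show inhibition; negative values down to -100 show cell death.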 Active and inactive are the calls of the source. How the source made its calls: active means growth percent below 10; inactive means the rest.

Columns and labels:
Experiment in all cases: NCI-60 one-dose screen, 48 h (100 = growth as untreated, 0 = no growth, -100 = all killed)
Settings in all cases: 10 µM unless noted
HT29 colon = test system: HT29 colon
SNB-75 CNS = test system: SNB-75 CNS
SNB-19 CNS = test system: SNB-19 CNS
U251 CNS = test system: U251 CNS
PC-3 prostate = test system: PC-3 prostate
UACC-62 melanoma = test system: UACC-62 melanoma
LOX IMVI melanoma = test system: LOX IMVI melanoma
SK-MEL-28 melanoma = test system: SK-MEL-28 melanoma
SK-MEL-2 melanoma = test system: SK-MEL-2 melanoma
EKVX NSCLC = test system: EKVX NSCLC
SN12C renal = test system: SN12C renal
UO-31 renal = test system: UO-31 renal
TK-10 renal = test system: TK-10 renal
ACHN renal = test system: ACHN renal
CAKI-1 renal = test system: CAKI-1 renal
A498 renal = test system: A498 renal
CCRF-CEM leukemia = test system: CCRF-CEM leukemia
MOLT-4 leukemia = test system: MOLT-4 leukemia
SR leukemia = test system: SR leukemia
SK-MEL-5 melanoma = test system: SK-MEL-5 melanoma

Measured: growth

COc1ccc(-c2nc3ccc(-c4nnc(SCC(=O)Nc5ccc(C(=O)/C=C/c6ccccc6)cc5)o4)cc3[nH]2)cc1OC
inactive: HT29 colon 103% | SNB-75 CNS 90.3% | SNB-19 CNS 107% | U251 CNS 93.2% | PC-3 prostate 101% | UACC-62 melanoma 95% | SK-MEL-28 melanoma 105% | SK-MEL-2 melanoma 108% | EKVX NSCLC 104% | SN12C renal 94.8% | UO-31 renal 88.5% | TK-10 renal 133% | ACHN renal 96.3% | CAKI-1 renal 97% | A498 renal 112% | CCRF-CEM leukemia 88.4% | MOLT-4 leukemia 80.5% | SR leukemia 83.6%
active: LOX IMVI melanoma -11.8%

Cc1c(Nc2nnc(SCC(=O)Nc3sc4c(c3C#N)CCCC4)s2)c(=O)n(-c2ccccc2)n1C
inactive: HT29 colon 117% | SNB-75 CNS 127% | SNB-19 CNS 100% | U251 CNS 102% | PC-3 prostate 101% | UACC-62 melanoma 92.9% | LOX IMVI melanoma 88.7% | SK-MEL-28 melanoma 107% | SK-MEL-2 melanoma 106% | SN12C renal 106% | UO-31 renal 97.3% | TK-10 renal 135% | ACHN renal 100% | CAKI-1 renal 110% | A498 renal 109% | CCRF-CEM leukemia 99.4% | MOLT-4 leukemia 92.7% | SR leukemia 98.5%

C#Cc1nc(C2=C(C)C(=N\O)/C(=N/O)C2)cs1
inactive: HT29 colon 111% | SNB-75 CNS 60% | SNB-19 CNS 95.6% | U251 CNS 103% | PC-3 prostate 90.6% | SK-MEL-5 melanoma 99% | UACC-62 melanoma 91.8% | SK-MEL-28 melanoma 111% | EKVX NSCLC 95.7% | SN12C renal 98.2% | ACHN renal 78.7% | CAKI-1 renal 93.7% | CCRF-CEM leukemia 87.1% | MOLT-4 leukemia 88% | SR leukemia 54.4%
active: UO-31 renal -92.4%

O=C(NNc1nc2cc(F)ccc2n2c(CN3CC4(COC4)C3)ccc12)c1cnccn1
active: UACC-62 melanoma 5.57% | A498 renal -6.2% | CCRF-CEM leukemia 4.02% | MOLT-4 leukemia 6.4% | SR leukemia 0.659%
inactive: HT29 colon 28.6% | SNB-75 CNS 63.1% | SNB-19 CNS 29.4% | U251 CNS 11.6% | PC-3 prostate 38.9% | LOX IMVI melanoma 19.1% | SK-MEL-28 melanoma 20.6% | SK-MEL-2 melanoma 49.7% | EKVX NSCLC 17.6% | SN12C renal 22.4% | UO-31 renal 13.7% | TK-10 renal 38.9% | CAKI-1 renal 19.3%

CC(=O)Oc1ccccc1C(=O)Nc1ccc(C(=O)/C=C/c2ccncc2)cc1
active: HT29 colon 5.38% | ACHN renal 0.759% | SR leukemia -15.2%
inactive: SNB-75 CNS 48.4% | SNB-19 CNS 76% | U251 CNS 21.1% | PC-3 prostate 70.4% | SK-MEL-5 melanoma 74% | UACC-62 melanoma 50.3% | SK-MEL-28 melanoma 55.8% | EKVX NSCLC 71.7% | SN12C renal 33.5% | UO-31 renal 44.4% | CAKI-1 renal 62.6% | A498 renal 100% | CCRF-CEM leukemia 10.2% | MOLT-4 leukemia 23.1%

COc1ccc(-c2cc(C(=O)N=Nc3c(O)[nH]c4ccccc34)c3ccccc3n2)cc1OC
inactive: HT29 colon 102% | SNB-75 CNS 92% | SNB-19 CNS 97.9% | U251 CNS 95.3% | PC-3 prostate 91.6% | UACC-62 melanoma 91.5% | LOX IMVI melanoma 105% | SK-MEL-28 melanoma 98.1% | SK-MEL-2 melanoma 107% | EKVX NSCLC 91.9% | SN12C renal 94.6% | UO-31 renal 85.2% | ACHN renal 102% | CAKI-1 renal 94.9% | A498 renal 82.1% | CCRF-CEM leukemia 100% | MOLT-4 leukemia 102% | SR leukemia 102%

COc1ccc(Cc2nn(CC(=O)N/N=C/c3ccc(Cl)cc3)c(=O)c3c(C)noc23)cc1
inactive: HT29 colon 92.4% | SNB-19 CNS 67.5% | U251 CNS 71.4% | PC-3 prostate 78.9% | UACC-62 melanoma 99.2% | SK-MEL-28 melanoma 97.9% | SK-MEL-2 melanoma 90.8% | EKVX NSCLC 88.8% | SN12C renal 66% | UO-31 renal 84.9% | TK-10 renal 95.5% | ACHN renal 72.7% | CAKI-1 renal 80.8% | A498 renal 90.5% | CCRF-CEM leukemia 74.8% | MOLT-4 leukemia 89.7% | SR leukemia 53.9%
active: SNB-75 CNS -4.27%

COc1cc(/C=C/C(=O)c2ccc(C(F)(F)F)cc2)ccc1Oc1nc(NCCO)nc(N2CCOCC2)n1
active: CCRF-CEM leukemia 4.08% | MOLT-4 leukemia 3.51% | SR leukemia -8.21%
inactive: HT29 colon 96.2% | SNB-75 CNS 91.4% | SNB-19 CNS 87.6% | U251 CNS 70.1% | PC-3 prostate 87.2% | UACC-62 melanoma 78.7% | SK-MEL-28 melanoma 96.1% | SK-MEL-2 melanoma 98.8% | EKVX NSCLC 93.7% | SN12C renal 86.9% | UO-31 renal 70.5% | ACHN renal 86.2% | CAKI-1 renal 82.7%

C#Cc1nc(C2=C(C)C(O)/C(=N/O)C2)cs1 (configuration not stated)
active: SNB-75 CNS -85.7% | UO-31 renal -91.1% | CCRF-CEM leukemia -27.7% | SR leukemia -32.8%
inactive: HT29 colon 113% | SNB-19 CNS 109% | U251 CNS 109% | PC-3 prostate 101% | UACC-62 melanoma 88% | SK-MEL-28 melanoma 111% | SK-MEL-2 melanoma 103% | EKVX NSCLC 91.3% | SN12C renal 99.9% | ACHN renal 21.5% | CAKI-1 renal 76.5% | MOLT-4 leukemia 86.5%

Cc1cccc(/C=C/c2nn3c(-c4ccco4)nnc3s2)c1
inactive: HT29 colon 104% | SNB-75 CNS 100% | SNB-19 CNS 94.1% | U251 CNS 99.1% | PC-3 prostate 103% | UACC-62 melanoma 94% | SK-MEL-28 melanoma 97.3% | SK-MEL-2 melanoma 112% | EKVX NSCLC 81.3% | SN12C renal 94.8% | UO-31 renal 83.7% | TK-10 renal 101% | ACHN renal 102% | CAKI-1 renal 91.4% | A498 renal 77.5% | CCRF-CEM leukemia 99.4% | MOLT-4 leukemia 104% | SR leukemia 79%

COc1ccc(CNS(=O)(=O)/N=C2\NC(=O)NC2=C(Cl)Cl)cc1
inactive: SNB-19 CNS 30% | U251 CNS 14.8% | PC-3 prostate 28% | UACC-62 melanoma 27.4% | SK-MEL-28 melanoma 48.7% | SK-MEL-2 melanoma 29.1% | EKVX NSCLC 83.2% | SN12C renal 20.7% | UO-31 renal 48.9% | TK-10 renal 41.6% | ACHN renal 32.7% | CAKI-1 renal 45.9% | CCRF-CEM leukemia 15.8% | MOLT-4 leukemia 19% | SR leukemia 20.5%
active: HT29 colon 8.17% | SNB-75 CNS -23.1% | A498 renal -9.6%

COc1cc(/C=C/C(=O)c2cc(OC)c(OC)c(OC)c2)ccc1OCc1ccc(F)cc1
active: HT29 colon 4.34% | SNB-75 CNS 8.67% | CCRF-CEM leukemia 5.5%
inactive: SNB-19 CNS 49.8% | U251 CNS 33.8% | PC-3 prostate 35% | UACC-62 melanoma 43.9% | SK-MEL-28 melanoma 81.1% | SK-MEL-2 melanoma 90% | SN12C renal 67.9% | UO-31 renal 45.4% | CAKI-1 renal 45.8% | MOLT-4 leukemia 46.2% | SR leukemia 16.3%

Cc1ccc(CNS(=O)(=O)/N=C2\NC(=O)NC2=C(Cl)Cl)cc1
active: SNB-75 CNS -2.97%
inactive: HT29 colon 15.7% | SNB-19 CNS 46.9% | U251 CNS 39.1% | PC-3 prostate 38.9% | UACC-62 melanoma 77.3% | SK-MEL-28 melanoma 83.8% | SK-MEL-2 melanoma 28.8% | EKVX NSCLC 95.6% | SN12C renal 26.4% | UO-31 renal 84.7% | ACHN renal 73% | CAKI-1 renal 94.6% | A498 renal 56.7% | CCRF-CEM leukemia 16.1% | MOLT-4 leukemia 21% | SR leukemia 69.5%

C=CCn1c(SCC(=O)c2ccc(Br)cc2)nnc1-c1c[nH]c2ccccc12
inactive: HT29 colon 104% | SNB-75 CNS 106% | SNB-19 CNS 100% | U251 CNS 99.9% | PC-3 prostate 78.3% | UACC-62 melanoma 83.1% | SK-MEL-28 melanoma 96.1% | SK-MEL-2 melanoma 115% | EKVX NSCLC 92.8% | SN12C renal 95.6% | UO-31 renal 68.4% | ACHN renal 88.3% | CAKI-1 renal 90.2% | CCRF-CEM leukemia 97.9% | MOLT-4 leukemia 91.2% | SR leukemia 88.7%

C=CCn1c(SCC(=O)c2ccccc2)nnc1-c1c[nH]c2ccccc12
inactive: HT29 colon 112% | SNB-75 CNS 96.4% | SNB-19 CNS 98.3% | U251 CNS 107% | PC-3 prostate 89.1% | UACC-62 melanoma 81.5% | SK-MEL-28 melanoma 105% | SK-MEL-2 melanoma 105% | EKVX NSCLC 95.8% | SN12C renal 92.7% | UO-31 renal 65.7% | TK-10 renal 144% | ACHN renal 93.8% | CAKI-1 renal 83.1% | CCRF-CEM leukemia 91.2% | MOLT-4 leukemia 92.8% | SR leukemia 76.5%

CN(C)CCCOc1c2ccc(Cl)cc2nc2c1oc1ccc(Cl)cc12
active: HT29 colon -77.6% | U251 CNS -66% | UACC-62 melanoma -68.1% | SK-MEL-28 melanoma 4.58% | UO-31 renal 2.96% | ACHN renal -85.6% | CAKI-1 renal -12.1% | A498 renal -6.7% | MOLT-4 leukemia 1.92% | SR leukemia -31.1%
inactive: SNB-75 CNS 18.3% | SNB-19 CNS 24.5% | PC-3 prostate 23.2% | SK-MEL-2 melanoma 58.5% | EKVX NSCLC 31.8% | SN12C renal 21.4%
